In the library only some 11% were active in any assay of this set; here they are far more common.
HEK293 tox = HEK 293 cell cytotoxicity; HEK 293 viability, ATP luminescence (CellTiter-Glo), 48-72 h; AID 1345083; hit rate 6.6% among 94,000; Potency, µM (series often up to 115 µM), most hits filed as inhibitors; further: nearly all actives have a fitted effect of over 60% in size
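HEK 293 seeded at 250 cells/well receive compound via pintool. After 48 or 72 hr at 37 degree Celsius, 5% CO2 and 95% humidity, CellTiter-Glo is dispensed and luminescence read following 10 min at room temperature.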
FLuc inh-1 = inhibitors of firefly (Photinus pyralis) luciferase; purified P. pyralis luciferase, luminescence, biochemical; hit rate 2.5% among 76,000; Potency, µM (titrated, usually from 115 µM), usual class: inhibitors; P08659; further: nearly all actives have a fitted effect of over 65% in size
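Biochemical qHTS: compound (6-point titration) added to 10uM D-luciferin plus 10uM ATP in Tris acetate pH 7.5 buffer with Mg, Tween-20 and BSA, then purified enzyme at 10nM; light output imaged.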
hNpr1 antagonist = antagonists of human natriuretic peptide receptor Npr1. P16066. HEK293 hNpr1 GloSensor cGMP, ANP-stimulated luminescence. Potency, µM (top dose mostly 46.3 µM), usual class: inhibitors. hit rate 1.6% among 76,000. AID 1347048; calls by dose curve; further: nearly all actives have a fitted effect of over 60% in size
Target sequence (P16066 whole entry, looked up): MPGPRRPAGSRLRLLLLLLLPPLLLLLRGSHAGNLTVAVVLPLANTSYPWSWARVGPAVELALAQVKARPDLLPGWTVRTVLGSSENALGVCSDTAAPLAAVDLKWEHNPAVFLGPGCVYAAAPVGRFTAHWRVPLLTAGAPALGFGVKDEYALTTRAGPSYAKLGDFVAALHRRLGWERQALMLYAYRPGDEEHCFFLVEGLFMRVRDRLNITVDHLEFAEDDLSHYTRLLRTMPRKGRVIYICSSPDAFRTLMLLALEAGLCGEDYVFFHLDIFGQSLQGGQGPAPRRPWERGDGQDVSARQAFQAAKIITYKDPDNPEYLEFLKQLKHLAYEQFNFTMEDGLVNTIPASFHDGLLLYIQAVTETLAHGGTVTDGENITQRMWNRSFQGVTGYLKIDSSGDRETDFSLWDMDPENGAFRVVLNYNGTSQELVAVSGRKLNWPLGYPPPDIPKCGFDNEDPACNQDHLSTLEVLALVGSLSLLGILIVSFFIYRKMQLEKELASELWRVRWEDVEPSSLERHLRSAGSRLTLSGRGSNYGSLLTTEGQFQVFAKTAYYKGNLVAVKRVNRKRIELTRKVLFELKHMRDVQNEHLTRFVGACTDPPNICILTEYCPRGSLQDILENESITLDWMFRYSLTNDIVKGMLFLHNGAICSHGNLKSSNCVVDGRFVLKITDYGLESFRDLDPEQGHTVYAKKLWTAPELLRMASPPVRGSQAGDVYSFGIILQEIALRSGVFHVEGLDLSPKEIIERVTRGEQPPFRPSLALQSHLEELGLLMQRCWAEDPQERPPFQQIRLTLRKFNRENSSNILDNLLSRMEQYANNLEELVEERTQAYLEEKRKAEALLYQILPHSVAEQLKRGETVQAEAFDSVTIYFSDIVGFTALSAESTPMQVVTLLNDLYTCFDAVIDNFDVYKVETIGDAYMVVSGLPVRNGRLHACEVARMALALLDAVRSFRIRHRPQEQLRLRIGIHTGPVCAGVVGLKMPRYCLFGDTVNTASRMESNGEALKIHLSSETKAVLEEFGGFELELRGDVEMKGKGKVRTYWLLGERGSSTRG
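Compound pre-incubated 30 min at room temperature on GloSensor-loaded HEK293 cells stably carrying hNpr1 and the pGS-40F cGMP biosensor. Stimulation uses hNppA at 0.1 nM final; luminescence is taken at baseline and 20 min post-agonist.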
NIH3T3 tox = cytotoxic compounds in NIH 3T3 cells; NIH 3T3 viability, CellTiter-Glo ATP luminescence, 48-72 h; Potency, µM (top dose mostly 96.7 µM), most hits filed as inhibitors; hit rate 4.3% among 94,000; further: nearly all actives have a fitted effect of over 55% in size
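First NIH 3T3 cells are plated at 400 cells/well; next compound is pinned in; then plates incubate 48 or 72 hr at 37 °C; finally CellTiter-Glo is added and luminescence read after 10 min.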
FLuc SDR -ATP = binders stabilizing firefly luciferase, without ATP | shares compounds with FLuc inh-1 | Potency, µM (top dose mostly 32.7 µM), actives largely listed as activators | hit rate 7.8% among 1,300 | Purified FLuc-C-HiBiT, Nano-Glo HiBiT luminescence, no ATP | AID 1963318; further: nearly all actives have a fitted effect of over 55% in size
FLuc SDR ATP = firefly luciferase binding stabilization, ATP added | shares compounds with FLuc inh-1 | purified FLuc-C-HiBiT + ATP, HiBiT complementation luminescence | Potency, µM (series often up to 32.7 µM), most hits filed as activators | hit rate 8.7% among 1,300;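 further: signal reports ligand binding via conformational change of the enzyme rather than luciferase catalysis; nearly all actives have a fitted effect of over 55% in size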
FLuc inh-2 = inhibitors of firefly luciferase enzymatic activity. shares compounds with FLuc inh-1. purified FLuc-C-HiBiT enzyme, luciferin luminescence. Potency, µM (doses to about 32.7 µM), actives largely listed as inhibitors. hit rate 42% among 1,300; further: nearly all actives have a fitted effect of over 70% in size
Hits are given with their value; – = inactive; ? = inconclusive; · = no result shown. Unless noted, the call rests on the fitted dose curve; in most records, active means well fitted curve in the direction sought with a large enough effect; inconclusive means small, poorly fitted or top-dose-only effect, or another doubt; inactive means no such curve, though single readings can be large; an effect the other way counts as inactive or inconclusive.

SMILES	HEK293 tox	FLuc inh-1	hNpr1 antagonist	NIH3T3 tox	FLuc SDR -ATP	FLuc SDR ATP	FLuc inh-2
Oc1cc(-c2nc3ccccc3s2)cc2c1OCCN(Cc1ncccn1)C2	?	?	–	–	–	–	–
COc1ccc(N2CCN(C(=O)c3noc(-c4ccc(C)cc4)n3)CC2)cc1	?	14µM	–	?	–	–	?
COc1ccc(-c2ccc3nc(-c4ccc(Cl)cc4)oc3c2)c(OC)c1OC	–	?	–	–	·	·	·
Fc1ccc(Nc2ncc(-c3cccnc3)c3c2OCC3)cc1	–	11µM	–	?	–	–	?
Cc1nn(-c2cccc(Br)c2)c(C)c1[C@@H]1C=C[C@@H](NC(=O)CC(C)(C)CC(=O)O)C1	?	?	–	?	–	–	–
O=C(O)c1ccc(-c2ccc(N3CCCCCC3)nc2)cc1	–	4.5µM	–	?	?	?	2.5µM
O=C(c1ccccc1F)N1CCCC(c2noc(COc3ccccc3F)n2)C1 (stereo unspecified)	?	–	–	?	·	·	·
O=S(=O)(c1ccc2c(c1)CCC2)N1CCCCC1c1nc(CCOCC2CC2)no1 (stereo unspecified)	40µM	–	–	28µM	·	·	·
CC(=O)N1CCCn2nc(C)c(-c3ccccc3OCc3ccccc3)c21	?	–	–	?	·	·	·
COc1cc(-c2onc(C)c2C(=O)NCCCc2ccccc2)cc(OC)c1OC	?	–	–	?	·	·	·
CCN1CCCCC12Cc1ccccc1CN(S(=O)(=O)c1ccccc1)C2 (stereo unspecified)	–	·	·	–	·	·	·
Cc1ccc(NC(=O)Nc2ccc(C)n(CC(=O)N3CCC(C)CC3)c2=O)cc1	?	4.47µM	–	–	?	?	3.94µM
COCCNC(=O)c1ccc2nnc(-c3cc[nH]c3)n2c1	–	·	·	–	·	·	·
CCOc1ccc(CC(=O)N2CCCN(C)c3ccccc32)cc1	89µM	–	–	?	·	·	·
Cn1ncc2c(C(=O)NCC3CCCCC3)cc(-c3ccccc3C(F)(F)F)nc21	–	·	·	?	·	·	·
COc1ccc(C)cc1NC(=O)c1ccc2c(Cl)c3c(nc2c1)CCC3	·	·	·	·	–	–	?
COCCCNC(=O)c1cn2cc(-c3cccnc3)sc2n1	–	·	·	?	·	·	·
COc1cccc(-c2cccc(COc3cnc4c(ccn4CC(=O)O)c3)c2)c1	·	·	·	·	–	–	?
Cc1ccc(-n2ncc3c(N4CCC(C)CC4)ncnc32)cc1C	·	·	·	·	–	?	5µM
CCN1CCN(C(=O)c2nc3sccn3c2-c2cccc(OC)c2)CC1	–	·	·	–	·	·	·
CCC(=O)N1CCC(N2C(=O)[C@H](OCCOC)[C@@H]2c2ccncc2)CC1	–	·	·	–	·	·	·
CCOc1ccc(NC(=O)C2CCN(C(=O)c3nnn4c3COC(c3ccc(C)cc3)C4)CC2)cc1 (stereo unspecified)	–	?	–	–	·	·	·
COc1ccc(OC)c(CNC(=O)CCC[C@H]2NC[C@@H]3C[C@H]2CN(Cc2ccccc2)C3)c1	?	–	–	?	·	·	·
COCCNC(=O)C1CN(c2ccnc3ccnn23)C1	–	·	·	–	·	·	·
CCOc1ccc(-n2nc(CO)c(C(=O)NCc3ccccn3)n2)cc1	·	·	·	·	–	–	?
SMILES	HEK293 tox	FLuc inh-1	hNpr1 antagonist	NIH3T3 tox	FLuc SDR -ATP	FLuc SDR ATP	FLuc inh-2
CCC(=O)N1CCN(c2nc3c(s2)CC(C(=O)O)CC3)CC1 (stereo unspecified)	–	12.6µM	–	?	–	?	?
O=C(NCc1ccco1)C1CCN(C(=O)c2ncn3c2COC(c2ccccc2)C3)CC1 (stereo unspecified)	–	5.01µM	–	–	–	2.48µM	2.48µM
COc1cccc(-c2cccc(C(=O)N3CCCC3C(=O)N3CCCC(C)C3)c2)c1 (stereo unspecified)	?	·	·	–	·	·	·
COc1ccc(C(=O)Nc2cc(C(C)C)c(O)c(S(=O)(=O)c3ccc(Cl)cc3)c2C)cc1	·	·	·	·	–	–	?
Cc1cc2c(c(=O)n(-c3ccccc3)c(=O)n2CC(=O)Nc2ccccc2Cl)n1C	?	–	–	?	·	·	·
CCOC(=O)N1CCc2c(sc(NCc3ccc(OCC)cc3)c2C(=O)Nc2ccc(OC)cc2OC)C1	·	·	·	·	–	?	3.9µM
COC(=O)c1cc(C#N)c(N2CCCC(O)(CN(C)C)CC2)nc1C (stereo unspecified)	–	–	–	–	·	·	·
COc1ccc(CN2Cc3cc(NC(=O)c4ccccc4)ccc3OC(C)C2=O)cc1 (stereo unspecified)	?	–	–	–	·	·	·
CN(Cc1ccc(N2CCNC2=O)cc1)CC1CCCN(CCc2ccc(F)cc2)C1 (stereo unspecified)	?	–	–	?	·	·	·
Cc1ccc(OCC(=O)Nc2cccc(C(=O)OCc3cc(=O)n4nc(C)sc4n3)c2)cc1	·	·	·	·	–	?	?
O=C(NCc1ccc2c(c1)OCO2)C1CCN(c2cc(C(F)(F)F)ncn2)CC1	?	10µM	?	?	–	–	?
CCOC(=O)[C@@H]1CN(C(=O)C2CCCC2)[C@H]2c3ccc(OC)cc3O[C@@H]12	?	·	·	–	·	·	·
CC(=O)Nc1ccc(NC(=O)c2cc(-c3ccc4c(c3)OCCO4)on2)cc1	·	·	·	·	?	?	0.624µM
COc1ccccc1C(=O)Nc1ccc(-c2nc3ccccc3s2)c(C)c1	·	·	·	·	–	–	?
O=C(NCc1ccc(Cl)cc1)C1CCN(C(=O)c2ncn3c2COC(c2ccccc2)C3)CC1 (stereo unspecified)	–	8.91µM	–	–	–	?	3.94µM
Cc1ccc(C(=O)Nc2ccc(-c3nc4ccccc4s3)cc2C)cc1C	·	·	·	·	–	–	–
COc1ccc(Nc2ccnc(N3CCN(C(=O)Cc4ccccn4)CC3)n2)cc1	–	·	·	–	·	·	·
CCc1noc(-c2cn(C3CCCN(C(=O)c4ccc(F)c(Cl)c4)C3)nn2)n1 (stereo unspecified)	–	–	–	?	·	·	·
CN(C)C(=O)N1CCC(c2nn(-c3ccccn3)c(=O)[nH]2)CC1	–	·	·	–	·	·	·
COc1ccc(-c2ncc3c(n2)OCCN(C)C3=O)cc1F	·	·	·	·	?	?	18µM
COc1ccc(-c2cccc(COc3cnc4c(ccn4CC(=O)O)c3)c2)c(C)c1	?	–	–	?	–	–	–
O=C(Nc1cc(-c2cccnc2)nn1-c1ccccc1)c1ccc(Cl)nc1	–	·	·	?	·	·	·
CCOC1CCCN(c2ncnc3c2cnn3-c2ccccc2)C1 (stereo unspecified)	·	·	·	·	–	?	?
CCN(CC1CCCN(CCc2cccc(OC)c2)C1)C(=O)c1cc(C)no1 (stereo unspecified)	–	–	–	–	·	·	·
COc1ccc(-c2cc3c(cn2)CN(C(C)=O)CCN3)cc1	·	·	·	·	–	–	13µM
COc1ccc(C(=O)NC2CCCN(c3cc(-c4ccc(F)cc4)[nH]n3)C2)cc1F (stereo unspecified)	?	?	–	?	·	·	·

Assay outcomes (PubChem)
